The campaign covered roughly 360,000 compounds. About 2,400 (0.67%) were called active. Many of the other results were omitted from the sample, so actives are more common in it than they were. Unmarked numbers belong to inactive results. Cut-off read from the data, not from the text of the source: active = enhancement above about 30%; inactive = the rest.

Chain of Thyrotropin-releasing hormone receptor (Homo sapiens) (P34981 whole entry, looked up): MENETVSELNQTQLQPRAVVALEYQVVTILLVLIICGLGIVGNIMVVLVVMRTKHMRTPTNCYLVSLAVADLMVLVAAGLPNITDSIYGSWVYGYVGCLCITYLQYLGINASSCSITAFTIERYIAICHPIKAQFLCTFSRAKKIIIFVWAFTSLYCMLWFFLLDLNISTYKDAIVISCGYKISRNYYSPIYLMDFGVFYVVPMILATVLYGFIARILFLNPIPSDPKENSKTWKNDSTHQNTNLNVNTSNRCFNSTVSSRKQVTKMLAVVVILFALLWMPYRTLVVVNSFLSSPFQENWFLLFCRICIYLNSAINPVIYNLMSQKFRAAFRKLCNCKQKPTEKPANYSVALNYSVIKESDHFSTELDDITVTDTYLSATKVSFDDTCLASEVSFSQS

For the assay, the target named is Thyrotropin-releasing hormone receptor (Homo sapiens) (UniProt P34981). Kind of assay: qHTS for Small Molecule Agonists and Allosteric Enhancers of Human TRH Receptor: Primary Screen for Enhancers. Note: 0% is about no effect. As to conditions: TRHR cells, fluo-8 calcium fluorescence, EC20 TRH enhancement; at 2 µM; active compounds read high. The method, boiled down:
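TRHR-expressing cells loaded with fluo-8 calcium dye were read kinetically (ex 480/em 530) during compound addition, then stimulated with an EC20 of TRH (10 nM final). Enhancement of the Gq-mediated intracellular calcium response was scored.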
In the case of `COc1ccc(N(C(=O)CNC(=O)c2ccco2)C(C(=O)NCC2CCCO2)c2ccccc2)cc1Cl` (centres undefined), the enhancement was -16.4%.

As for `CSc1nnnn1-c1c(C)cc(C)cc1C`, the enhancement was 41.9% (active).

On to `COc1ccccc1C(=O)NCc1nnc(SC(C)C(=O)Nc2nccs2)n1C` (centres undefined), for which the enhancement is -2.08%.

Take `N#Cc1nc(Nc2cc(F)cc(Cl)c2)nc(NC2CCCC2)n1`: the enhancement is -2.09%.

In the case of `COc1cc(Cl)c(NC(=O)C(NS(=O)(=O)c2cccs2)C(C)C)c(OC)c1` (centres undefined), the enhancement was 8.88%.

As to `O=C(CSc1ccc(-c2ccccn2)nn1)Nc1ccccc1`, the enhancement is -3.04%.

Regarding `Cc1ccc(Cn2ncc3c4sc(C)cc4n(C)c3c2=O)c(C)c1`, the enhancement is 4.39%.

For `CC(=O)Nc1ccc(S(=O)(=O)N2CCN(S(=O)(=O)c3cccs3)CC2)cc1`, the enhancement is -0.8%.

In the case of `O=C(NCc1ccccn1)C1CCN(S(=O)(=O)c2ccc(Br)cc2)CC1`, the enhancement is -2.72%.

Turning to `COc1ccc(-c2csc(Nc3ccccn3)n2)cc1`, the enhancement is 34.5% (active).

`CCOc1ccccc1NC(=O)COc1ccc(S(=O)(=O)N2CCCC2)cc1`: the enhancement is 19.7%.

`COc1cccc(-n2cc(C(=O)NCc3cccc(Cl)c3)c3ccccc3c2=O)c1`: the enhancement is -3.45%.

As for `CCc1ccc(S(=O)(=O)N/N=C\c2ccc([N+](=O)[O-])o2)cc1`, the enhancement was 49.5% (active).

As for `Cc1nc(NC(=O)CN(C)S(=O)(=O)c2ccc(Cl)cc2)sc1C`, the enhancement was 4.55%.

As to `Cc1cccc(OCC(=O)N(Cc2ccc(C(C)C)cc2)Cc2ccco2)c1C`, the enhancement is 3.9%.

Regarding `Cc1cc(-c2ccccc2)n2nc(C)c(-c3ccccc3)c2n1`, the enhancement is -0.179%.

For the compound `COc1ccc(CCNC(=O)C(=O)NCC(c2ccco2)S(=O)(=O)c2cccs2)cc1OC` (centres undefined), the enhancement was -2.44%.

On to `Cc1ccc(Cl)c(OCC(=O)NN2CCN(C)CC2)c1`, for which the enhancement is 1.82%.

Consider `CC(=O)N1CCN(C(=O)c2cc(-c3ccc(Cl)s3)nc3ccccc23)CC1`, for which the enhancement was 2.16%.

Consider `O=c1[nH]oc(O)c1-c1ncc(C(F)(F)F)cc1Cl`, for which the enhancement is 0.0064%.

As to `CC1=C(C)CC(C(=O)NC(C)CCc2ccccc2)C(C(=O)O)C1` (centres undefined), the enhancement was 46.8% (active).

Consider `O=C(Nc1ccc(-c2nc3cc(NC(=O)c4ccccc4Cl)ccc3o2)cc1)c1ccccc1Cl`, for which the enhancement is -6.24%.

As to `CCCCN(C(=O)c1ccc2ccccc2c1)c1c(N)n(CCCC)c(=O)[nH]c1=O`, the enhancement is -1.43%.

Consider `C=CCOc1cccc(C2NC(=O)c3ccccc3O2)c1` (centres undefined), for which the enhancement is -1.8%.

`CCn1c(=O)c(=O)n(CC)c2cc(N3CCCCC3)c(NC(=O)c3cccc(F)c3)cc21`: the enhancement was 4.18%.

On to `CC(=O)c1cccc(NC(=O)CSc2nc3c(c(=O)[nH]2)CCC3)c1`, for which the enhancement was -3.58%.

As for `Cc1ccc(Cl)c(OCC(=O)N2CCc3ccccc3C2)c1`, the enhancement is 61.4% (active).

Regarding `COc1ccc(-c2[nH]c3c(c2-c2c(-n4cccc4)n(C)c(=O)n(C)c2=O)c(=O)n(C)c(=O)n3C)cc1`, the enhancement was 31.9% (active).

Consider `Cc1oc(-c2ccccc2F)nc1CN1CCC(C(=O)NCCc2ccc(Cl)cc2)CC1`, for which the enhancement is 31.8% (active).

Turning to `COc1ccc(C(=O)N2CCC(c3nc4ccccc4o3)CC2)cc1`, the enhancement was 6.96%.

As to `COc1ccc(Cn2c(C(=O)O)c(CNCc3cccc(OC)c3)c3ccc(C)cc32)cc1`, the enhancement is 4.01%.

On to `CCOc1cc(/C=C2\SC(N3CCCC(C)C3)=NC2=O)ccc1O` (centres undefined), for which the enhancement is -4.09%.

Turning to `COC1=C/C(=C/c2c(N)n3nc(CC(=O)N4CCOCC4)sc3nc2=O)C=CC1=O`, the enhancement was 2.92%.

With `O=C(CSc1ncc(CO)n1Cc1ccc(F)cc1)NCc1ccco1`, the enhancement is -2.31%.

For `O=c1o[nH]c(-c2ccccc2)c1N=Nc1c(F)cccc1Cl`, the enhancement is 45.6% (active).

Consider `Cc1cccc(NC(=O)CSc2nc3c([nH]c4ccccc43)c(=O)n2-c2cc(C)cc(C)c2)c1`, for which the enhancement is 1.49%.

On to `COc1ccc(C(=O)COC(=O)CNC(=O)c2cccs2)cc1Br`, for which the enhancement is 2.56%.

As to `O=C(Nc1ccc(F)cc1)c1cccnc1N1CCOCC1`, the enhancement is -2.71%.

`COc1ccc(C2(C)NC(=O)N(CC(=O)c3ccc4c(c3)OCO4)C2=O)cc1` (centres undefined): the enhancement was 2.8%.

Regarding `Cc1nn(Cc2ccccc2)c(C)c1C(=O)NCCCN1CCCC1=O`, the enhancement is 8.55%.

`O=C(C1COc2ccccc2O1)N(Cc1cccnc1)c1nc2c(F)cc(F)cc2s1` (centres undefined): the enhancement was -1.37%.

With `O=c1c2cccnc2n(Cc2cccc(F)c2)c(=O)n1Cc1ccccc1Cl`, the enhancement was -4.81%.

Regarding `O=C(NCCS(=O)(=O)N1CCN(c2ccc(F)cc2)CC1)c1ccccc1Br`, the enhancement is 1.15%.

With `CN(CC(=O)Nc1ccccc1F)S(=O)(=O)c1ccc2c(c1)c(=O)n(C)c(=O)n2C`, the enhancement was -1.52%.

Regarding `CC(C)C(=O)N1CCN(c2nc(-c3ccccc3)c3c(c2C#N)CC(C)(C)OC3)CC1`, the enhancement was -1.59%.

`COC(=O)c1ccc(NC(=O)CCc2c(C)nc3c(c(C)nn3-c3ccc(C)cc3)c2C)cc1`: the enhancement is 0.187%.

Turning to `COc1ccc(NC(=O)CC2SC(N3CCCCC3)=NC2=O)cc1OC` (centres undefined), the enhancement is 1.49%.

Consider `COc1ccc(OC)c(-c2noc(N3CCN(c4cc(Cl)ccc4C)CC3)n2)c1`, for which the enhancement was -2.59%.

As for `NC(=O)CSc1nc2c(oc3ccccc32)c(=O)n1Cc1ccccc1`, the enhancement is -1.53%.

In the case of `O=C1C(F)N([S+](=O)([O-])c2ccc3c(c2)OCCO3)CCN1[S+](=O)([O-])c1c(F)cccc1F` (centres undefined), the enhancement was 3.19%.

With `COc1ccc(NC(=O)CSc2nc3ccccc3[nH]2)cc1`, the enhancement is 39.7% (active).

Regarding `CCCNC(=O)CCc1c(C)nc2c(c(C)nn2-c2ccc(C)cc2)c1C`, the enhancement is 7.28%.

Consider `Cc1cc(Br)ccc1NC(=S)NC1CCCC1`, for which the enhancement is 36% (active).

Regarding `Cc1ccc(C(=O)NC2CCN(C#N)CC2)cc1`, the enhancement is -0.515%.
